Measurements from PubChem BioAssay AID652040 (Broad Institute, 2013).
Measured potencies and affinities stand elsewhere. Values without a mark were called inactive.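 How the source made its calls: active means falling luciferase signal whose fitted half-maximal concentration is at most twice the top tested dose; inconclusive means flat inhibition between 30 and 70% or a poor curve fit; inactive means the rest.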

Assay: off-target signal loss in HeLa-CEM21 co-culture – HeLa F-luc CTL cells, cherry-picked, counter-screen for HIV-1 Env fusion inhibitor project, dose response (AID 652040);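 further: 0% = median of neutral control wells and -100% = doxycycline 40 µg/mL wells; more negative values mean stronger loss of luciferase signal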
Conditions: HeLa-F-luc CTL cells with CEM21, firefly luciferase counterscreen; series mostly up to 35 µM; activity change, negative = inhibition: at the top concentration

Going from `CC1CCCCN1S(=O)(=O)c1ccc(C(=O)Nc2nnc(-c3cccs3)o2)cc1` (configuration not stated) to `Cn1c(CN2CCCCC2)nc2cc(NC(=O)c3ccc(Cl)cc3)ccc21`, the “activity change, negative = inhibition” value rises from -5.3% to 11.5%.

First: Nc1nc2c(ncn2[C@@H]2O[C@H](C(=O)NCC(c3ccccc3)c3ccccc3)[C@@H](O)[C@H]2O)c(=O)[nH]1
Second: N#Cc1ccc(CSc2nnc(COc3ccccc3)n2-c2ccccc2)cc1
The “activity change, negative = inhibition” value of the first is lower: 2.43% for the first, 52% for the second.

First: O=C(N/N=C/c1ccc(-n2ccnc2)cc1)c1cccs1
Second: O=C(COc1ccc(-n2cnnn2)cc1)Nc1ccc(F)c(F)c1
The “activity change, negative = inhibition” value of the first is higher: 27.7% for the first, 7.45% for the second.

Going from `COc1ccccc1-c1c(-c2ccc(O)cc2O)n[nH]c1C(F)(F)F` to `COc1ccc(-c2cc(C(=O)NNC(=S)NC(=O)c3c(-c4ccccc4)noc3C)[nH]n2)cc1`, the “activity change, negative = inhibition” value falls from 13% to 1.89%.

Compared with `Cc1onc(-c2ccccc2)c1C(=O)NC(=S)NNC(=O)c1ccc(O)cc1`, `COc1ccc(NS(=O)(=O)c2cccc(C(=O)NNC(=O)CNC(=O)c3ccc(C)cc3)c2)cc1` is higher in “activity change, negative = inhibition” value: -0.417% for the first, 14.4% for the second.

First: CC(=O)OC1c2ccccc2C(=O)N1c1ccccc1C (configuration not stated)
Second: Cc1ccccc1S(=O)(=O)NC(=O)C1(C)CCN1C(=O)CCc1ccc(Cl)cc1Cl (configuration not stated)
The “activity change, negative = inhibition” value of the first is lower: 9.79% for the first, 56.4% for the second.

First: Cc1nc2sc(C(c3ccco3)N3CCC(Cc4ccccc4)CC3)c(O)n2n1 (configuration not stated)
Second: Cc1oc(-c2ccc(Cl)cc2)nc1CN1CCCC(C(=O)NCc2cccnc2)C1 (configuration not stated)
The “activity change, negative = inhibition” value of the first is higher: 36.4% for the first, -6.13% for the second.

Compared with `CCOC(=O)C1CCCN(Cc2nc(N)nc(Nc3ccc(OC)cc3)n2)C1` (configuration not stated), `COC(=O)c1ccc(NC(=O)c2ccc(CN3CCOCC3)cc2)cc1` is lower in “activity change, negative = inhibition” value: 0.49% for the first, -10.9% for the second.

Compared with `CCN(CCn1cccn1)C(=O)CC1C(=O)NCCN1CCc1ccccc1` (configuration not stated), `Cc1ccc(NC(=O)c2ccc(CN3CCc4ccccc4C3)cc2)cc1` is higher in “activity change, negative = inhibition” value: 29.3% for the first, 60.7% for the second.

Going from `COc1ccc(/C=C/c2cc(-c3ccc(C)cc3)o[n+]2C)cc1` to `COC(=O)C[C@H]1C=C[C@H](NC(=O)c2ccccn2)[C@@H](CO)O1`, the “activity change, negative = inhibition” value falls from 147% to -2.51%.

Going from `COc1ccc2c(C)nc(Nc3nc(C)c(C)c(=O)[nH]3)nc2c1` to `CCOC(=O)[C@@H]1[C@H]2COc3cc(OC)ccc3[C@H]2N2C(=O)N(c3ccc(C(F)(F)F)cc3)C(=O)[C@]12C`, the “activity change, negative = inhibition” value falls from 156% [at 16 µM] to 90% [at 16 µM].
